Test results published in the supplement of paper PMC10849652.
The full data set covers some 7,900 targets. This sample favours those with a hit. About 0.6% of all pairs of compound and target were hits. A number with no mark means an inactive call.

What was measured:
Experiment in all cases: log2 fold change, soluble protein after heating vs DMSO (PISA); higher = thermal stabilisation; K562 cells, 10 uM, 30 min; active = over 0.2 and 3.5 SD of the protein, either way, in both replicates (recomputed)
ZC3H8 = ZC3H8 (UniProt Q8N5P1)
Method in brief: (§1)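 K562 cells at 2×10^6 cells/mL were treated for 30 min with 10 μM compound, and aliquots were heated for 3 min over 48°C-58°C before pooling. Extraction used PBS with 0.5% NP-40 at 4°C, and soluble protein was the supernatant after 21,000xg for 90 min, measured by TMTpro 16plex LC-MS/MS with channel sums equalised. Thermal stability values, relative to control samples and from duplicates, are log2 fold changes.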

ZC3HC1 = ZC3HC1 (UniProt Q86WB0)
ZC3HC1, sequence (Q86WB0 whole entry, looked up): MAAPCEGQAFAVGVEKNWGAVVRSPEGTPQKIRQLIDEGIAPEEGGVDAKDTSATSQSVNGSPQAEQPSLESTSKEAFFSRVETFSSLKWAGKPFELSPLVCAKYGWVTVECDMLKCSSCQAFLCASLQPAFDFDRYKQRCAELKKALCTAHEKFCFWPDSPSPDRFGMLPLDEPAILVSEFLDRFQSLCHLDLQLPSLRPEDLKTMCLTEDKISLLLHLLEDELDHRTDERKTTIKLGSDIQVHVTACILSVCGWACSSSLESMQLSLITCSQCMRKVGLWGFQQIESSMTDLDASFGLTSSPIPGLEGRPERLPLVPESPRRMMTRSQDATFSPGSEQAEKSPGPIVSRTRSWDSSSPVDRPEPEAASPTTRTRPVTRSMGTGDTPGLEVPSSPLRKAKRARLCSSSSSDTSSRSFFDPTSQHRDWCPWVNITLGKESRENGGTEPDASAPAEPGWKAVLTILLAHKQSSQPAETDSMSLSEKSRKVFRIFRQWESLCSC
Method in brief: as §1

ZCCHC9 = ZCCHC9 (UniProt Q8N567)
Method in brief: as §1

ZDHHC17 = ZDHHC17 (UniProt Q8IUH5)
Method in brief: as §1

ZDHHC20 = ZDHHC20 (UniProt Q5W0Z9)
ZDHHC20, sequence (Q5W0Z9 whole entry, looked up): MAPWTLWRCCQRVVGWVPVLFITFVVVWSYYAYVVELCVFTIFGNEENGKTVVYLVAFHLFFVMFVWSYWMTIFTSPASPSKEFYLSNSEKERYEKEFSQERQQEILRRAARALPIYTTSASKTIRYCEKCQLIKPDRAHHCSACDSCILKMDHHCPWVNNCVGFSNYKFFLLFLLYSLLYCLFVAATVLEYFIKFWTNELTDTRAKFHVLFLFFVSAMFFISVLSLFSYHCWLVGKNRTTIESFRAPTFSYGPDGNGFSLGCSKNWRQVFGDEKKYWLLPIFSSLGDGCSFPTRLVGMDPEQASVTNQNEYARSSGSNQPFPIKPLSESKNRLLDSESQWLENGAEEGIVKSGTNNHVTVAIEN
Method in brief: as §1

ZDHHC5 = ZDHHC5 (UniProt Q9C0B5)
ZDHHC5, sequence (Q9C0B5 whole entry, looked up): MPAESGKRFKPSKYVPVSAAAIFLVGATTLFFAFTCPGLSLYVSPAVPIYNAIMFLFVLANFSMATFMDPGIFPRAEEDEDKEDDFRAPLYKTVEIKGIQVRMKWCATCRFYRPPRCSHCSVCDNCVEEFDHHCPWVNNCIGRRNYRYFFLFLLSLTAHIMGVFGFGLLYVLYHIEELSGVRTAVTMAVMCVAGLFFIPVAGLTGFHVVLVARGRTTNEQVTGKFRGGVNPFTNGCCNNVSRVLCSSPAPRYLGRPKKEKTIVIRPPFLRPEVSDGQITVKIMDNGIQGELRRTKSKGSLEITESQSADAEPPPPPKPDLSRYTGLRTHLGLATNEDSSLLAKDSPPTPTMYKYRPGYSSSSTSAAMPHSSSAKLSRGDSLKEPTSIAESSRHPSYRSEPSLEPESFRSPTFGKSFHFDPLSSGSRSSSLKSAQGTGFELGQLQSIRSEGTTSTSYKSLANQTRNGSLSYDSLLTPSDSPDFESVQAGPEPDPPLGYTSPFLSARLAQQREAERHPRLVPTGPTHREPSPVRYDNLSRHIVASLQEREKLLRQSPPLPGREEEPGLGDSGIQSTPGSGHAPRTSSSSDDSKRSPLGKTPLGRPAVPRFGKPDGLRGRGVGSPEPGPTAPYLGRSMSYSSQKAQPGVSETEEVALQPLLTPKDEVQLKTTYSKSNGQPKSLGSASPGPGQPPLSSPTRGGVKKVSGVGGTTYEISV
Method in brief: as §1

ZDHHC7 isoform 2 = ZDHHC7 isoform 2 (UniProt Q9NXF8)
Method in brief: as §1

ZDHHC8 isoform 3 = ZDHHC8 isoform 3 (UniProt Q9ULC8)
Method in brief: as §1

ZEB2 = ZEB2 (UniProt O60315)
ZEB2, sequence (O60315 whole entry, looked up): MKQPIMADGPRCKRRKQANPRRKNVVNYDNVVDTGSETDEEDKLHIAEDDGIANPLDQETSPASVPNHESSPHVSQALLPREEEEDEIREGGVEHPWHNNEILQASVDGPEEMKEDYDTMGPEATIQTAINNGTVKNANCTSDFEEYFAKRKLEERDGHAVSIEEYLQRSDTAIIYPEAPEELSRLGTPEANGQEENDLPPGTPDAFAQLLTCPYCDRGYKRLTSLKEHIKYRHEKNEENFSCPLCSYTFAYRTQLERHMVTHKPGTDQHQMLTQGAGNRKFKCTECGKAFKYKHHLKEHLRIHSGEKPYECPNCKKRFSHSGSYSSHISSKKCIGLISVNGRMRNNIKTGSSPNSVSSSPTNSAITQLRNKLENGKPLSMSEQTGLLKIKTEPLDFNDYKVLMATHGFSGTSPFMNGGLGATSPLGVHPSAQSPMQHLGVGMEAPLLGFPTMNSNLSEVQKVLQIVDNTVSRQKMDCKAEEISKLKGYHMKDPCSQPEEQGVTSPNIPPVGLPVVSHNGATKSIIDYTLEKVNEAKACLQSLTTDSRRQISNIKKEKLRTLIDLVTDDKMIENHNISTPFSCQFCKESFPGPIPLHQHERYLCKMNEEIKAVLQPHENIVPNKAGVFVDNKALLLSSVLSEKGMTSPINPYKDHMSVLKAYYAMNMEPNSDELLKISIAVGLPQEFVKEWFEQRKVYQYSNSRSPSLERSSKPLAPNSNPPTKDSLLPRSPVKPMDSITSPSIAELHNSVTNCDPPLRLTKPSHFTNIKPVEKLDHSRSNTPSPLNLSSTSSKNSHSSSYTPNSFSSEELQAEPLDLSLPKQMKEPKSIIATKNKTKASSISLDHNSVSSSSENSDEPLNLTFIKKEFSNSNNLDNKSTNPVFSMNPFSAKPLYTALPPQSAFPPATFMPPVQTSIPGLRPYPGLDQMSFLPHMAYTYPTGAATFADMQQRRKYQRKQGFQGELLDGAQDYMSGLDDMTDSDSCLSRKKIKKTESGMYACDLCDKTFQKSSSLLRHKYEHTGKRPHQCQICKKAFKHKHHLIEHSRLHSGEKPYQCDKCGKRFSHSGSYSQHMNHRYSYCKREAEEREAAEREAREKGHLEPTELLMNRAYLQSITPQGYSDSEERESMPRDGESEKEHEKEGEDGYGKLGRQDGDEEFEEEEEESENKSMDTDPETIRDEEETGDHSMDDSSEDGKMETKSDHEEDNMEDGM
Method in brief: as §1

ZER1 = ZER1 (UniProt Q7Z7L7)
Method in brief: as §1

ZFAND5 = ZFAND5 (UniProt O76080)
Method in brief: as §1

ZFAND6 = ZFAND6 (UniProt Q6FIF0)
ZFAND6, sequence (Q6FIF0 whole entry, looked up): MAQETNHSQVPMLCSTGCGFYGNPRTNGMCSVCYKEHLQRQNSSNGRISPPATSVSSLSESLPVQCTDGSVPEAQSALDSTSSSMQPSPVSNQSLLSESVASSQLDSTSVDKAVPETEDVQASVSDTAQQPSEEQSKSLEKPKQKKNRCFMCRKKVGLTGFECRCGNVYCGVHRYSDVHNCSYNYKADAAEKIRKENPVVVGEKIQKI
Method in brief: as §1

ZFP91 = ZFP91 (UniProt Q96JP5)
Method in brief: as §1

ZFPL1 = ZFPL1 (UniProt O95159)
Method in brief: as §1

ZMAT2 = ZMAT2 (UniProt Q96NC0)
ZMAT2, sequence (Q96NC0 whole entry, looked up): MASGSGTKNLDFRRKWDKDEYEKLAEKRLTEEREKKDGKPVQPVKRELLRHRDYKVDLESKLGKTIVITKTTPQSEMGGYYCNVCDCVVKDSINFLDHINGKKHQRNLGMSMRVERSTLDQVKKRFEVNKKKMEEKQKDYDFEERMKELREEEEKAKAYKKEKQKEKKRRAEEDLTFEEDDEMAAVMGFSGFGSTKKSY
Method in brief: as §1

ZMYM1 = ZMYM1 (UniProt Q5SVZ6)
ZMYM1, sequence (Q5SVZ6 whole entry, looked up): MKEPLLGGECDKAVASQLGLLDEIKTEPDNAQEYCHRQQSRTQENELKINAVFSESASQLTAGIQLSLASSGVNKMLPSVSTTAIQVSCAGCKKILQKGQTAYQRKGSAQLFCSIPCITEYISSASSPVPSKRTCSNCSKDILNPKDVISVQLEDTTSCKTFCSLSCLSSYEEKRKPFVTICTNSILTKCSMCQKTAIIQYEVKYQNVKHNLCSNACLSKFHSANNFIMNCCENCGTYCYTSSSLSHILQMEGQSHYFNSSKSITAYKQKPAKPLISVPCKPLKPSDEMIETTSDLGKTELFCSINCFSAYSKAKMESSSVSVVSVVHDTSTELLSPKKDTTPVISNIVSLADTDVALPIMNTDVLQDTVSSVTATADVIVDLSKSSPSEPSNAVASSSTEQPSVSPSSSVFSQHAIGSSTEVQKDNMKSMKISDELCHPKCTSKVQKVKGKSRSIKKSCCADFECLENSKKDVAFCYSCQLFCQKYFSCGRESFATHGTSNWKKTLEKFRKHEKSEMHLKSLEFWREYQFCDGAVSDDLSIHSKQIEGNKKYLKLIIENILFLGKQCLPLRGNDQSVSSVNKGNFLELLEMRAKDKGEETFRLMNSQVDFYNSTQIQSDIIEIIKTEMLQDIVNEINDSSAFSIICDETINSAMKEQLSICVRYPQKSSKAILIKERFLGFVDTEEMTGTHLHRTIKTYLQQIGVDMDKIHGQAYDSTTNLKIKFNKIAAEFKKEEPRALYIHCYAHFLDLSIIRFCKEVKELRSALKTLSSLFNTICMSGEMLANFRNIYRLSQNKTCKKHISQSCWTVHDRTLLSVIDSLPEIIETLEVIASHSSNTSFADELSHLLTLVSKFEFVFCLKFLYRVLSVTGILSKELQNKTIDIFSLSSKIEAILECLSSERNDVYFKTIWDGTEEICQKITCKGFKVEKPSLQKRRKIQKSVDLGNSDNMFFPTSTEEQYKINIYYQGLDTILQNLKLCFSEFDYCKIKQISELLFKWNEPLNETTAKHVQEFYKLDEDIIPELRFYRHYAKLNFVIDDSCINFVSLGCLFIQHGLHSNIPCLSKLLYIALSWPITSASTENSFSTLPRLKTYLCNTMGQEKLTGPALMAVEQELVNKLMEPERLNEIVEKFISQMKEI
Method in brief: as §1

ZMYM3 = ZMYM3 (UniProt Q14202)
Method in brief: as §1

ZNF143 = ZNF143 (UniProt P52747)
ZNF143, sequence (P52747 whole entry, looked up): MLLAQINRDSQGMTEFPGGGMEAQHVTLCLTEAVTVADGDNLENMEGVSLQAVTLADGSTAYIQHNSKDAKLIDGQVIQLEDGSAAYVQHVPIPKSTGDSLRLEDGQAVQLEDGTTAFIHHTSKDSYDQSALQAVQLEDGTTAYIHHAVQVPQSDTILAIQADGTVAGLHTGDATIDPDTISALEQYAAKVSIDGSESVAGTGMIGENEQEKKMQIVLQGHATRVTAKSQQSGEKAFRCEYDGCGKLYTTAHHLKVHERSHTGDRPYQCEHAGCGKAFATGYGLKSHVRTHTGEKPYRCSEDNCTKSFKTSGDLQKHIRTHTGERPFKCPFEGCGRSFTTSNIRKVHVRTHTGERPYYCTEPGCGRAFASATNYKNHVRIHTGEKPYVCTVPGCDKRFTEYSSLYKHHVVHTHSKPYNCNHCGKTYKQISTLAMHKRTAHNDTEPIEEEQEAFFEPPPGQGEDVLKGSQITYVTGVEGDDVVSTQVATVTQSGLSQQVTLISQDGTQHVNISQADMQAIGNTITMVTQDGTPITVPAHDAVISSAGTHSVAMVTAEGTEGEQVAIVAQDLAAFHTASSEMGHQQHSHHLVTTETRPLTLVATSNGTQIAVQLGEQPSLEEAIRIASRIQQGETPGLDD
Method in brief: as §1

ZDHHC6 = ZDHHC6 (UniProt Q9H6R6)
Method in brief: as §1

Structure (SMILES) | log2 fold change (ZC3H8) | log2 fold change (ZC3HC1) | log2 fold change (ZCCHC9) | log2 fold change (ZDHHC17) | log2 fold change (ZDHHC20) | log2 fold change (ZDHHC5) | log2 fold change (ZDHHC7 isoform 2) | log2 fold change (ZDHHC8 isoform 3) | log2 fold change (ZEB2) | log2 fold change (ZER1) | log2 fold change (ZFAND5) | log2 fold change (ZFAND6) | log2 fold change (ZFP91) | log2 fold change (ZFPL1) | log2 fold change (ZMAT2) | log2 fold change (ZMYM1) | log2 fold change (ZMYM3) | log2 fold change (ZNF143) | log2 fold change (ZDHHC6)
O=C(Nc1cccc(Nc2ncc(Br)c(NCCc3cnc[nH]3)n2)c1)N1CCCC1 | 0.038 | -0.078 | 0.08 | 0.011 | -0.025 | -0.076 | 0.028 | 0.06 | -0.106 | -0.015 | 0.01 | -0.058 | 0.004 | -0.047 | 0.017 | -0.136 | -0.042 | -0.058 | –
COc1ccc(Cn2ccc3ccc(C(=O)NO)cc32)cc1 | -0.128 | 0.13 | -0.05 | 0.137 | -0.034 | -0.01 | -0.022 | 0.07 | -0.078 | -0.236 | -0.032 | 0.066 | -0.076 | 0.074 | 0.378 (active) | -0.056 | 0 | -0.035 | –
CNCc1ccc(-c2[nH]c3cc(F)cc4c3c2CCNC4=O)cc1 [rucaparib] | 0.19 | -0.047 | 0.4 | -0.034 | 0.115 | 0.086 | -0.067 | – | – | -0.271 | -0.012 | -0.241 (active) | 0.113 | 0.021 | -0.206 | 0.331 | 0.049 | -0.008 | 0.176
Cc1cn(-c2cc(NC(=O)c3ccc(C)c(Nc4nccc(-c5cccnc5)n4)c3)cc(C(F)(F)F)c2)cn1 [nilotinib] | 0.016 | -0.052 | -0.046 | -0.004 | 0.016 | 0.091 | 0.104 | 0.086 | 0.025 | 0.098 | 0.098 | 0.014 | 0.023 | -0.047 | 0.012 | -0.009 | 0.041 | -0.105 | –
Cc1ccc(-n2nc(C(C)(C)C)cc2NC(=O)Nc2ccc(OCCN3CCOCC3)c3ccccc23)cc1 [doramapimod] | 0.038 | -0.056 | 0.169 | 0.264 (active) | -0.025 | 0.027 | 0.113 | 0.359 | 0.032 | -0.163 | 0.106 | 0.017 | 0.109 | -0.098 | -0.024 | 0.003 | -0.009 | 0.01 | –
CN1CCC(CNc2ccc3ncc(-c4cccc(OC(F)(F)F)c4)n3n2)CC1 | 0.397 (active) | -0.402 (active) | 0.181 | 0.065 | 0.035 | 0.31 (active) | -0.415 (active) | – | – | -0.172 | -0.068 | -0.037 | 0.171 | -0.085 | 0.008 | 0.086 | 0.035 | -0.109 | 0.011
CC(C)N(C[C@H]1O[C@@H](n2cnc3c(N)ncnc32)[C@H](O)[C@@H]1O)[C@H]1C[C@@H](CCc2nc3cc(C(C)(C)C)ccc3[nH]2)C1 [pinometostat] | 0.017 | -0.005 | 0.187 | 0.053 | 0.025 | -0.02 | -0.024 | 0.026 | 0.06 | 0.098 | -0.047 | -0.048 | 0.136 | -0.11 | -0.037 | 0.001 | -0.011 | 0.014 | –
Cc1ncc(-c2ccnc(Nc3ccc(S(C)(=O)=O)cc3)n2)n1C(C)C | 0.036 | -0.01 | 0.005 | -0.022 | 0.022 | -0.009 | 0.059 | -0.014 | -0.05 | 0.058 | -0.099 | -0.031 | -0.035 | -0.01 | -0.027 | -0.033 | -0.009 | 0.074 | –
CC[C@H](C)n1cc(C)c2c(C(=O)NCc3c(C)cc(C)[nH]c3=O)cc(-c3ccc(N4CCNCC4)nc3)cc21 | -0.012 | 0.164 | 0.013 | -0.022 | -0.046 | -0.052 | -0.099 | -0.064 | 0.173 | 0.064 | -0.045 | -0.05 | 0.04 | -0.013 | -0.073 | -0.016 | 0.055 | 0.068 | –
CCn1c(C(=O)N(C2CC2)C2CC2)cc2c3c(ncn3C)c(Nc3cc(C)n(C)n3)nc21 | -0.034 | -0.059 | 0.003 | -0.061 | -0.023 | -0.012 | 0.011 | – | -0.041 | 0.045 | 0.063 | 0.046 | -0.028 | 0.042 | 0.022 | -0.079 | -0.029 | 0.075 | –
Cc1cc(Nc2cc(CN3CCOCC3)c3nc(C)c(Cc4ccc(Cl)cc4F)n3n2)n[nH]1 [gandotinib] | 0.15 | -0.157 | 0.265 | 0.052 | 0.018 | -0.041 | 0.034 | – | – | -0.269 | 0.066 | -0.004 | 0.214 | 0.011 | -0.014 | 0.305 | 0.051 | 0.025 | -0.018
CC(C)c1cnn2c(NCc3ccccc3)cc(NCCCCCCN)nc12 | 0.177 | -0.151 | 0.004 | -0.061 | -0.229 | 0.007 | -0.008 | – | -0.187 | -0.072 | 0.072 | 0.075 | 0.007 | 0.146 | 0.138 | 0.09 | 0.04 | -0.158 | –
Cc1ccc(NC(=O)c2cccc(N(C)C)c2)cc1NC(=O)c1ccc(O)cc1 | 0.03 | -0.209 | 0.062 | 0.01 | 0.085 | -0.007 | 0.014 | – | 0.071 | -0.059 | 0.034 | 0.026 | 0.036 | 0.094 | 0 | 0.051 | 0.056 | 0.023 | –
Cn1cc(-c2ccc3c(c2)CCN3C(=O)Cc2cccc(C(F)(F)F)c2)c2c(N)ncnc21 | -0.084 | 0.014 | -0.074 | 0.018 | -0.036 | -0.02 | -0.088 | – | – | -0.021 | -0.02 | 0.067 | -0.161 | 0.049 | -0.023 | 0.07 | 0.053 | -0.129 | –
Cn1c2cc(S(C)=O)sc2c2cnn(Cc3cccc(N)c3)c(=O)c21 (configuration not stated) | 0.127 | -0.135 | – | -0.027 | 0.084 | -0.049 | 0.02 | 0.121 | 0.098 | 0.019 | 0.022 | -0.003 | 0.099 | -0.031 | -0.034 | -0.014 | -0.023 | -0.003 | –
COc1cccc2cc(-c3nc([C@H]4CC[C@H](C(=O)O)CC4)n4ncnc(N)c34)[nH]c12 | -0.02 | 0.032 | -0.121 | 0.003 | 0.11 | -0.007 | – | – | 0.051 | 0.067 | 0.129 | 0.046 | -0.042 | -0.039 | 0.071 | -0.128 | 0.001 | 0.05 | –
